Consider 8 sequences from PMC8384837, “Expanding the binding specificity for RNA recognition by a PUF domain”.

Where a chain is given by its changes, count along the chain named.

Experiment in all cases: yeast three-hybrid, YBZ-1, SC-Leu-His + 0.5 mM 3-AT, 4 days
Holding throughout (conditions): tags: N-Gal4 AD-HA kept; label: inside an RPR1-promoter hybrid RNA with tandem MS2 sites; ssRNA

The target in one assay is PUM1 PUF domain R5-FRG (Homo sapiens, UniProt Q14671 828-1176, C1007F;Q1011G). A digest of the protocol:
(§1)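 Repeat regions from input (SC-Leu) and selection (SC-Leu-His + 0.5 mM 3-AT) plates were PCR-amplified and Illumina-sequenced after four days of growth. The cells were strain YBZ-1 with a LexA–MS2 coat fusion and a HIS3 reporter, co-expressing Pumilio-1 PUF domain libraries and matching RNA elements from a centromeric plasmid. The interaction score is the log change in variant frequency from input to selection, taken in log2 with a pseudocount of 1 for absent variants.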

Another assay concerns the target PUM1 PUF domain R3-GYH (Homo sapiens, UniProt Q14671 828-1176, C935G;R936Y;Q939H). A digest of the protocol:
as §1

The target in the next assay is PUM1 PUF domain R7-GIR (Homo sapiens, UniProt Q14671 828-1176, S1079G;N1080I;E1083R). A digest of the protocol: as §1
For the next assay, the target named is PUM1 PUF domain R4-PHA (Homo sapiens, UniProt Q14671 828-1176, N971P;Q975A). A digest of the protocol:
as §1

The next assay concerns the target PUM1 PUF domain R4-AMC (Homo sapiens, UniProt Q14671 828-1176, N971A;H972M;Q975C). In a few lines:
as §1

In a further assay the target is PUM1 PUF domain R4-DHG (Homo sapiens, UniProt Q14671 828-1176, N971D;Q975G). In a few lines:
as §1

The next assay addresses T1, PUM1 PUF domain R6-VWL (Homo sapiens, UniProt Q14671 828-1176, N1043V;Y1044W;Q1047L).
T1 sequence: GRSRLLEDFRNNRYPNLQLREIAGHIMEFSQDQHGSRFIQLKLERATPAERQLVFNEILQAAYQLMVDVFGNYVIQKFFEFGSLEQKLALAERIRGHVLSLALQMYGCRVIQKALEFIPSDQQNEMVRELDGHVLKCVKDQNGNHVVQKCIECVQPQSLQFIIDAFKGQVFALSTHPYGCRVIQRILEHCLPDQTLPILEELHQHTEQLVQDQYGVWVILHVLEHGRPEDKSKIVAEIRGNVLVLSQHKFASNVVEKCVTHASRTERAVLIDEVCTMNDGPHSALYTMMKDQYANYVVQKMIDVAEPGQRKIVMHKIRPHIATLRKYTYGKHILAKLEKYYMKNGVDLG
In a few lines:
as §1

The next assay deals with T2, PUM1 PUF domain R6-LWL (Homo sapiens, UniProt Q14671 828-1176, N1043L;Y1044W;Q1047L).
T2 sequence: T1 sequence with V216L
In a few lines: as §1

The target in a further assay is PUM1 PUF domain R5-PRI (Homo sapiens, UniProt Q14671 828-1176, C1007P;Q1011I). In a few lines: as §1
A further assay addresses PUM1 PUF domain R8-RHY (Homo sapiens, UniProt Q14671 828-1176, N1122R;Y1123H;Q1126Y). A digest of the protocol:
as §1

As to “GGCUAGAACUAGUGGAUCCCCCGGCGCCCGGCGGCUCGAGCCCGGGUAAGUGUUAAUAGUCUGCAUGCCGCCGGGCGCCAUGCCUGCAGGUCGACUCUAGAAAACAUG”, the binding signal in the assay with PUM1 PUF domain R5-FRG was 2.88 log2 enrichment (interaction score).
Regarding “GGCUAGAACUAGUGGAUCCCCCGGCGCCCGGCGGCUCGAGCCCGGGUAAGUGUCAAUAGUCUGCAUGCCGCCGGGCGCCAUGCCUGCAGGUCGACUCUAGAAAACAUG”, the binding signal in the assay with PUM1 PUF domain R5-FRG is 2.42 log2 enrichment (interaction score).
As to “GGCUAGAACUAGUGGAUCCCCCGGCGCCCGGCGGCUCGAGCCCGGGUAAGUGUAAUUAGUCUGCAUGCCGCCGGGCGCCAUGCCUGCAGGUCGACUCUAGAAAACAUG”, the binding signal with PUM1 PUF domain R3-GYH was 2.58 log2 enrichment (interaction score).
With “GGCUAGAACUAGUGGAUCCCCCGGCGCCCGGCGGCUCGAGCCCGGGUAAGUUUAAAUAGUCUGCAUGCCGCCGGGCGCCAUGCCUGCAGGUCGACUCUAGAAAACAUG”, the binding signal with PUM1 PUF domain R7-GIR was 3.02 log2 enrichment (interaction score).
In the case of “GGCUAGAACUAGUGGAUCCCCCGGCGCCCGGCGGCUCGAGCCCGGGUAAGUGUACAUAGUCUGCAUGCCGCCGGGCGCCAUGCCUGCAGGUCGACUCUAGAAAACAUG”, the binding signal is 5.37 log2 enrichment (interaction score) in the assay with PUM1 PUF domain R4-PHA and 2.52 log2 enrichment (interaction score) with PUM1 PUF domain R4-AMC.
Consider “GGCUAGAACUAGUGGAUCCCCCGGCGCCCGGCGGCUCGAGCCCGGGUAAGUGUAAAUAGUCUGCAUGCCGCCGGGCGCCAUGCCUGCAGGUCGACUCUAGAAAACAUG”, for which the binding signal is 3.07 log2 enrichment (interaction score) with PUM1 PUF domain R4-DHG; 4.01 log2 enrichment (interaction score) with PUM1 PUF domain R6-VWL; 3.89 log2 enrichment (interaction score) in the assay with PUM1 PUF domain R6-LWL; 6.46 log2 enrichment (interaction score) with PUM1 PUF domain R4-PHA; 4.45 log2 enrichment (interaction score) with PUM1 PUF domain R5-PRI; 3.21 log2 enrichment (interaction score) with PUM1 PUF domain R4-AMC.
On to “GGCUAGAACUAGUGGAUCCCCCGGCGCCCGGCGGCUCGAGCCCGGGUAAGCGUAAAUAGUCUGCAUGCCGCCGGGCGCCAUGCCUGCAGGUCGACUCUAGAAAACAUG”, for which the binding signal in the assay with PUM1 PUF domain R8-RHY was 4.97 log2 enrichment (interaction score).
In the case of “GGCUAGAACUAGUGGAUCCCCCGGCGCCCGGCGGCUCGAGCCCGGGUAAGUGUAUAUAGUCUGCAUGCCGCCGGGCGCCAUGCCUGCAGGUCGACUCUAGAAAACAUG”, the binding signal in the assay with PUM1 PUF domain R4-PHA was 6.34 log2 enrichment (interaction score).
